Here are results for 40 molecules from PubChem BioAssay.

The experiment in a line: TOR pathway CIT2 reporter hit retest – S. cerevisiae, GFP fusion, cherry picks, mother/daughter gates, confirmation (AID 2274). The settings on record: S. cerevisiae CIT2-GFP strain, flow cytometry, 3 h; measured here: mother cell gate; at 10 µM; stronger effect = higher value. In general terms: In flow cytometry, cells or beads pass a laser one at a time.
On to `Cc1c(O)nc(SC2CC(=O)N(c3ccccc3)C2=O)[nH]c1=O` (stereo not given), for which the GFP response, % of DMSO worked out at 96.8%.

For `COC(=O)c1ccc(/C=N\NC(=O)c2ccc(C)cc2Cl)cc1`, the GFP response, % of DMSO is 99.7%.

Take `Cc1cccc(CS(=O)(=O)c2ncc(Cl)c(C(=O)NCc3ccccc3)n2)c1`: the GFP response, % of DMSO was 95.5%.

In turn, `Cc1ccc(S(=O)(=O)N2CCCC2C(=O)OCc2ccco2)cc1` (stereo not given) came in with a GFP response, % of DMSO of 112%.

Molecule `Clc1ccc(N=c2ssnc2Cl)cc1` showed a GFP response, % of DMSO of 99.8%.

Take `O=C1c2ccccc2C(=O)C2OC12` (stereo not given): the GFP response, % of DMSO was 85.8%.

As to `CCCc1[nH]nc2c1C(c1ccc(OC)cc1OC)C(C#N)=C(N)O2` (stereo not given), the GFP response, % of DMSO came out at 91.4%.

`O=[N+]([O-])c1ncccc1OCc1ccc(-c2ccccc2)cc1`: the GFP response, % of DMSO was found to be 114%.

As for `C/C(=N/NS(=O)(=O)c1ccccc1)c1ccc(NC(=O)C(F)(F)F)cc1`, the GFP response, % of DMSO is 93.3%.

As to `O=C1c2ccsc2SCCN1Cc1ccccc1`, the GFP response, % of DMSO came out at 90.2%.

`CCc1ccc(-c2csc(NC(=O)COC(=O)CCc3nc4ccccc4s3)n2)cc1` gave a GFP response, % of DMSO of 105%.

For the molecule `COc1ccc(-c2nn(-c3ccccc3)cc2C(=O)NC(=S)NNC(=O)c2ccncc2)cc1`, the GFP response, % of DMSO came to 104%.

Consider `CCOC(=O)Cc1csc(NC(=O)CSc2nnc(-c3ccc(C)cc3)o2)n1`, for which the GFP response, % of DMSO amounted to 105%.

Consider `CCOC(=O)C1=C(Cc2ccc(Cl)cc2)C(=O)c2ccccc2C1=O`, for which the GFP response, % of DMSO stood at 94.5%.

`COC(=O)c1ccc(N2C(=O)CC(SCCN)C2=O)cc1` (stereo not given) gave a GFP response, % of DMSO of 99.3%.

`O=S1(=O)Nc2c(ccc3cccnc23)-c2ccccc21` displayed a GFP response, % of DMSO of 113%.

Molecule `Cc1cccc2c1NC(=O)/C2=C\C(=O)c1cccs1` registered a GFP response, % of DMSO of 83.7%.

The molecule `Nc1cccnc1S(=O)(=O)c1cccc(C(F)(F)F)c1` showed a GFP response, % of DMSO of 93.8%.

In turn, `CC(Oc1ccc(Br)cc1)C(=O)Nc1nc(-c2ccccn2)cs1` (stereo not given) showed a GFP response, % of DMSO of 93.8%.

The molecule `O=C1Nc2ccccc2C(=O)C1(Cl)Cc1ccccc1` (stereo not given) gave a GFP response, % of DMSO of 90.4%.

As for `Cc1ccc(C(c2cc(Cl)c3cccnc3c2O)N2CCN(C)CC2)cc1` (stereo not given), the GFP response, % of DMSO was found to be 113%.

`Cc1ccc(C)c(NC(=O)c2ccccc2O)c1` gave a GFP response, % of DMSO of 96%.

As for `CN(C)CCCNc1cc(C(C)(C)C)nc2c(-c3ccc(Cl)cc3)cnn12`, the GFP response, % of DMSO stood at 92.6%.

As for `O=C(O)c1ccc(N/N=C/c2c(F)cccc2Cl)cc1`, the GFP response, % of DMSO was found to be 94.5%.

Molecule `O=C(O)c1ccccc1C(=O)N1CCN(c2cccc(Cl)c2)CC1` gave a GFP response, % of DMSO of 95.6%.

As to `O=C(COC(=O)CCc1nc2ccccc2s1)Nc1nc(-c2ccccc2)cs1`, the GFP response, % of DMSO was determined as 103%.

Molecule `O=[N+]([O-])c1cc(O)c2ncccc2c1` returned a GFP response, % of DMSO of 131%.

As for `NC1=NC(=O)C(CC(=O)c2ccc(Cl)cc2)S1` (stereo not given), the GFP response, % of DMSO turned out to be 94.5%.

On to `NC(=O)C1CCN(C(=S)NCCc2ccccc2)CC1`, for which the GFP response, % of DMSO worked out at 103%.

Regarding `COc1ccc(-c2cc(C(F)(F)F)nc(S(C)(=O)=O)n2)cc1`, the GFP response, % of DMSO was 86.9%.

In turn, `Oc1c(C(Nc2cccc(C(F)(F)F)c2)c2ccncc2)ccc2cccnc12` (stereo not given) had a GFP response, % of DMSO of 94.5%.

In the case of `CC(=O)Nc1cccc(Oc2ccc(-c3noc(C)n3)cc2)c1`, the GFP response, % of DMSO worked out at 96.8%.

`N#C/C(C(=O)Nc1ccc(Cl)cc1)=C(/S)Nc1ccccc1` yielded a GFP response, % of DMSO of 105%.

Molecule `COc1ccc(NC2=C(Cl)C(=O)N(CCc3ccccc3)C2=O)c(OC)c1` returned a GFP response, % of DMSO of 97.7%.

`CCN=C(NCC)SC1CC(=O)N(c2cccc(OCC)c2)C1=O` (stereo not given) displayed a GFP response, % of DMSO of 102%.

`Cn1c(=O)[nH]c(=O)c2c1nc(N1CCCCC1)n2CCOc1ccccc1` had a GFP response, % of DMSO of 103%.

Molecule `CC(=O)Nc1ccc(NC(=O)c2nc(S(=O)(=O)Cc3ccccc3)ncc2Cl)cc1` returned a GFP response, % of DMSO of 99.3%.

As for `COc1cc(CCN2C(=O)c3cccc4cccc(c34)C2=O)c(S(=O)(=O)NCCCO)cc1OC`, the GFP response, % of DMSO came out at 93.3%.

Take `CCOc1cc(C)c(S(=O)(=O)N2CCCC2)cc1C`: the GFP response, % of DMSO was determined as 80.9%.

For `CC1CCCCN1S(=O)(=O)c1ccc(C(=O)Nc2nnc(-c3ccccc3Cl)o2)cc1` (stereo not given), the GFP response, % of DMSO amounted to 98.5%.
